# Measurements: the supplement of paper PMC10849652
# The full data set covers some 8,800 targets. This sample favours those with a hit. About 0.5% of all pairs of compound and target were hits. A number with no mark means an inactive call.
# Assays:
# Assay in all cases: log2 fold change, soluble protein after heating vs DMSO (PISA); higher = thermal stabilisation; K562 lysate, 10 uM; active = over 0.2 and 3.5 SD of the protein, either way, in both replicates (recomputed)
# [1] = compound: COc1cc2nc(-c3cc(F)ccc3O)nc(N[C@@H]3CNC[C@H]3C(C)(C)O)c2cc1OC
# Outline: (§1)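 Log-two fold change in thermal stability relative to solvent controls is reported from duplicates. For each sample, crude K562 extract from dounce-homogenised pellets in PBS pH 7.4 with 1 mM MgCl2, at 1 mg/mL protein, was treated with 10 μM compound for 30 min. Aliquots heated for 3 min across 48°C-58°C were pooled, brought to 0.5% NP-40 at 4°C and cleared at 21,000xg for 90 min. The supernatant was quantified by TMTpro 16plex LC-MS/MS with channel sums equalised.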
# alvocidib = compound: CN1CC[C@H](c2c(O)cc(O)c3c(=O)cc(-c4ccccc4Cl)oc23)[C@H](O)C1 [alvocidib]
# Outline: as §1
# Tubastatin A = compound: CN1CCc2c(c3ccccc3n2Cc2ccc(C(=O)NO)cc2)C1 [Tubastatin A]
# Outline: as §1
# [2] = compound: CNC(=O)C1=CC=CC=C1NC2=NC(=NC=C2Cl)NC3=C(C=C(C=C3)N4CCOCC4)OC
# Outline: as §1
# [3] = compound: CNc1nc(-c2ccc3c(N)n[nH]c3c2)cc(N2C[C@@H](C(=O)NC3CCCCC3)CC[C@H]2C)n1
# Outline: as §1
# encorafenib = compound: COC(=O)N[C@@H](C)CNc1nccc(-c2cn(C(C)C)nc2-c2cc(Cl)cc(NS(C)(=O)=O)c2F)n1 [encorafenib]
# Outline: as §1
# [4] = compound: COC(=O)[C@H](CCSC)NC(=O)C1=C(C=C(C=C1)NC[C@H](CS)N)C2=CC=CC=C2
# Outline: as §1
# alisertib = compound: COc1cc(Nc2ncc3c(n2)-c2ccc(Cl)cc2C(c2c(F)cccc2OC)=NC3)ccc1C(=O)O [alisertib]
# Outline: as §1
# gefitinib = compound: COc1cc2ncnc(Nc3ccc(F)c(Cl)c3)c2cc1OCCCN1CCOCC1 [gefitinib]
# Outline: as §1
# defactinib = compound: CNC(=O)c1ccc(Nc2ncc(C(F)(F)F)c(NCc3nccnc3N(C)S(C)(=O)=O)n2)cc1 [defactinib]
# Outline: as §1
# Sequence of UniProt P0C2W1 (P0C2W1 whole entry, looked up): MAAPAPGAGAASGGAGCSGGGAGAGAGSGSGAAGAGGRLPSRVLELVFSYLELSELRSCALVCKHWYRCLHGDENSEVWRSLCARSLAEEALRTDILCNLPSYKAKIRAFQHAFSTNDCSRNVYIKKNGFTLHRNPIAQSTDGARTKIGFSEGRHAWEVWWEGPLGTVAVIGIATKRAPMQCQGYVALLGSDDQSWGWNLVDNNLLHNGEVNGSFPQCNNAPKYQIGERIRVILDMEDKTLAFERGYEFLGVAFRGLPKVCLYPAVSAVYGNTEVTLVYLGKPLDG
# Sequence of UniProt Q14517 (Q14517 whole entry, looked up): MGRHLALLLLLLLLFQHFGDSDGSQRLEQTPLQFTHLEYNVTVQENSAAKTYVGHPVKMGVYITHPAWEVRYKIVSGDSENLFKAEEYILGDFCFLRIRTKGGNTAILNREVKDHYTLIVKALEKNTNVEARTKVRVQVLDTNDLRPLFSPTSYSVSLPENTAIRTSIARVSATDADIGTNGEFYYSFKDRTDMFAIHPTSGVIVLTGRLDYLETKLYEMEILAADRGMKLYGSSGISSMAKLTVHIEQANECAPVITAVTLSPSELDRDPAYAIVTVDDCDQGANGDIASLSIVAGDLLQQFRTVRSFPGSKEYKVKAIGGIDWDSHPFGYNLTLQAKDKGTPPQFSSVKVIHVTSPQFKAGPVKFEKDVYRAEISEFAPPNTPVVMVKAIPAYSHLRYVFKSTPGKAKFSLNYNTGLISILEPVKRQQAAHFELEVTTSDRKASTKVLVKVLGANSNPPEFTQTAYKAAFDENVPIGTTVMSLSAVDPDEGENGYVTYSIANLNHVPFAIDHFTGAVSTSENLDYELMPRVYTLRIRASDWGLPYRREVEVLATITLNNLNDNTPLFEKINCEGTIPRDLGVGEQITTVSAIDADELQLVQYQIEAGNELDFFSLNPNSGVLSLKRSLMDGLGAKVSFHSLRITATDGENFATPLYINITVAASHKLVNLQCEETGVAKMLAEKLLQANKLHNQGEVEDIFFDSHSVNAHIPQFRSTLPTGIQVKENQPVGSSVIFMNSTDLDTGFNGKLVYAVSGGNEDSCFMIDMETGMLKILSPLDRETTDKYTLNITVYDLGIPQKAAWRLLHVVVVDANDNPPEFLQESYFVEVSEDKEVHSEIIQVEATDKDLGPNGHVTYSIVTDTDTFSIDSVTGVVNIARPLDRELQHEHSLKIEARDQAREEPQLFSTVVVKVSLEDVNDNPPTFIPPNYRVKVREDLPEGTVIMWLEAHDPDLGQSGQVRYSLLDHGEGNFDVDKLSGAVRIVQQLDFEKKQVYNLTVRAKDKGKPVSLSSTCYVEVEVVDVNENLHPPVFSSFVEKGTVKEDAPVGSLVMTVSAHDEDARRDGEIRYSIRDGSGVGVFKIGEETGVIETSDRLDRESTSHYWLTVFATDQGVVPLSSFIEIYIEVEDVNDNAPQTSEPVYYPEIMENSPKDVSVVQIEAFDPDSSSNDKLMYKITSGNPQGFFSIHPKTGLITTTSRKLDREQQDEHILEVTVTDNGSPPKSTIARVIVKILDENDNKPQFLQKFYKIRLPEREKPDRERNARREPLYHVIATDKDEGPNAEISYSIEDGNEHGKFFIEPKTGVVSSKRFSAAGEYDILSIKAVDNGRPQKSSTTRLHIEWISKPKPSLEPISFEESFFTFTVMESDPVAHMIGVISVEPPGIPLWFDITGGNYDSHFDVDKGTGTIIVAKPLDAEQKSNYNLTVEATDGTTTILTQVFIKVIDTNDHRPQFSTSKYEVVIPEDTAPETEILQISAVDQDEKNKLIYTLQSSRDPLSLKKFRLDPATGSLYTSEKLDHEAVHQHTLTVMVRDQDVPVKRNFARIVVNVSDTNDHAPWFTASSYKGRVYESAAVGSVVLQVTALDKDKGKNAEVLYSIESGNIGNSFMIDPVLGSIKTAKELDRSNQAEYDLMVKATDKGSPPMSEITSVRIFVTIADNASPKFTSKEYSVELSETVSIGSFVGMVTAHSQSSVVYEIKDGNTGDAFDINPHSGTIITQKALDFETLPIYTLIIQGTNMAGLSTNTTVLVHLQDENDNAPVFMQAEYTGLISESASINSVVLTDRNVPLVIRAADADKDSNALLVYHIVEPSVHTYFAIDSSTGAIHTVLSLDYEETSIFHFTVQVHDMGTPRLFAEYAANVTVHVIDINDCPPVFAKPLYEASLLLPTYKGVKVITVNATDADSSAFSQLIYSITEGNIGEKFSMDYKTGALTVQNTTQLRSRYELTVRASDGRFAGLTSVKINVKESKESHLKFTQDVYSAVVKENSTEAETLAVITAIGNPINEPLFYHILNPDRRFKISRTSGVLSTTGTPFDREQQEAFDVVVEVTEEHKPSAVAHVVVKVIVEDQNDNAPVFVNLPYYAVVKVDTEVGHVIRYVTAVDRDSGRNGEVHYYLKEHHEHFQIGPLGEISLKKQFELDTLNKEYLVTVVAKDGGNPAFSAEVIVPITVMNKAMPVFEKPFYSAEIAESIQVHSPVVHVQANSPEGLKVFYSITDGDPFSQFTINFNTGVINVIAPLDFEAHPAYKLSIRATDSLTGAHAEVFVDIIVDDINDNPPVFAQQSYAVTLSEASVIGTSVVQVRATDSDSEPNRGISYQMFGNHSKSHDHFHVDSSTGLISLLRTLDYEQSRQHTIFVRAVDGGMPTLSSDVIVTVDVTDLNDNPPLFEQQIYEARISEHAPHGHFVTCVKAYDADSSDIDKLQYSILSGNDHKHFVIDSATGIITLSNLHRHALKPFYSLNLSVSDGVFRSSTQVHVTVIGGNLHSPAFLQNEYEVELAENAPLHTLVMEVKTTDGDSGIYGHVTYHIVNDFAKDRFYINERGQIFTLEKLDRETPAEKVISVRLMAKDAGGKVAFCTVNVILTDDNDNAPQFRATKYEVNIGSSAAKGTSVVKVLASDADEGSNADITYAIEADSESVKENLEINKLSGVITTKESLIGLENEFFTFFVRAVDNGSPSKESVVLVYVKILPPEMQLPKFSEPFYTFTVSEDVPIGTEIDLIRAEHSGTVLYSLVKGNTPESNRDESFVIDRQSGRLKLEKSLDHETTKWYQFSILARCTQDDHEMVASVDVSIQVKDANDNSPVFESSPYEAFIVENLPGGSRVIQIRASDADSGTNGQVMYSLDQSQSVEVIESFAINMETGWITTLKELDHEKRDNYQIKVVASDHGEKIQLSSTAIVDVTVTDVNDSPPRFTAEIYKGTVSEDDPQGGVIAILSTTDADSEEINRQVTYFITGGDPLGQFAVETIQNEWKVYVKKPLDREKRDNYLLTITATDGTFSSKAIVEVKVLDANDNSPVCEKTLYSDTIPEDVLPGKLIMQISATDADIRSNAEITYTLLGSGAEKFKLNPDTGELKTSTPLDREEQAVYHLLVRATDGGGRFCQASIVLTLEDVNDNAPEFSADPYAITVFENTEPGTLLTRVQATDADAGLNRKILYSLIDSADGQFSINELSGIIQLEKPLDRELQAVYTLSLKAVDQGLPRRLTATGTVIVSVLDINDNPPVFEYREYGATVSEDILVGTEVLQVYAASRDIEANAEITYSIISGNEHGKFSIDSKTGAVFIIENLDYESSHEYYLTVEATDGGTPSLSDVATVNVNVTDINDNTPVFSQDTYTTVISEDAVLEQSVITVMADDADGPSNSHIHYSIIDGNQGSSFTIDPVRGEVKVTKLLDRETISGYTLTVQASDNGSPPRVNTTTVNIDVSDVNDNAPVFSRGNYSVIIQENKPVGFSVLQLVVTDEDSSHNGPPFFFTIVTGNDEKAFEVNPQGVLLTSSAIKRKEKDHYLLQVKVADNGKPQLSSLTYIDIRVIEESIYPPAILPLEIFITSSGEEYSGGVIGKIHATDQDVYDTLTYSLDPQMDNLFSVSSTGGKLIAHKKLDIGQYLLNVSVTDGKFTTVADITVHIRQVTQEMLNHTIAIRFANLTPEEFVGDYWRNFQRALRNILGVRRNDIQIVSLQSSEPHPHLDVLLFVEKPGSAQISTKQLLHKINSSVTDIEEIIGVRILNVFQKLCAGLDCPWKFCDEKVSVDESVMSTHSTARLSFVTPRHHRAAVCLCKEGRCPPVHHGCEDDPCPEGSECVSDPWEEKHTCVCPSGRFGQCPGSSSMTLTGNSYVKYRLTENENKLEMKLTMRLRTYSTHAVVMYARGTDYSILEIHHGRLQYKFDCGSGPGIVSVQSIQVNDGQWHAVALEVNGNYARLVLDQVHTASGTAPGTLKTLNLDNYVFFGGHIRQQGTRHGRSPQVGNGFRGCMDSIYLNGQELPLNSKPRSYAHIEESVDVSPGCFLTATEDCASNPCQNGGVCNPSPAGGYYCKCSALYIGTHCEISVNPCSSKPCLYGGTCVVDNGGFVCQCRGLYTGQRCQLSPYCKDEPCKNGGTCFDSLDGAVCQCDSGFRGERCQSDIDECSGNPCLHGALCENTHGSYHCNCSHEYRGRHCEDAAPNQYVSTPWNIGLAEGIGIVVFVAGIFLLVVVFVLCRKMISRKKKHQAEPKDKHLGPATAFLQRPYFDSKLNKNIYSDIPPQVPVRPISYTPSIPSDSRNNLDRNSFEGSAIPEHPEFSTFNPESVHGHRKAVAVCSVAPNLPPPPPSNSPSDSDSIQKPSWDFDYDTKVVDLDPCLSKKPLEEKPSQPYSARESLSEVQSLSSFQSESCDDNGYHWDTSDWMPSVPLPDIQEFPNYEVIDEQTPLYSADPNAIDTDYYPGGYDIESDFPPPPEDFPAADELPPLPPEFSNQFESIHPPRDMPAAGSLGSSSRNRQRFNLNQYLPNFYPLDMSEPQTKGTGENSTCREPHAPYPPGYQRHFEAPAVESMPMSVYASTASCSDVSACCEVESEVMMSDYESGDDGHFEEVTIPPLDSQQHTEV
# Sequence of UniProt Q9NRW4 (Q9NRW4 whole entry, looked up): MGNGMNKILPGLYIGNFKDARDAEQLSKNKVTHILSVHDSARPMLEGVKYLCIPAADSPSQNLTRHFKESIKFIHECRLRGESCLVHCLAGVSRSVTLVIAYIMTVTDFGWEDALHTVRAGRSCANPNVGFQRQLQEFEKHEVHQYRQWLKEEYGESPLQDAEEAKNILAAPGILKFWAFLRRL
# Sequence of UniProt Q6IPR1 (Q6IPR1 whole entry, looked up): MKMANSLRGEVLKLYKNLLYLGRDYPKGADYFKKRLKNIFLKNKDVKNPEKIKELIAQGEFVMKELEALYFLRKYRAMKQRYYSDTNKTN
Target,log2 fold change [1],log2 fold change (alvocidib),log2 fold change (Tubastatin A),log2 fold change [2],log2 fold change [3],log2 fold change (encorafenib),log2 fold change [4],log2 fold change (alisertib),log2 fold change (gefitinib),log2 fold change (defactinib)
GAPVD1 (UniProt Q14C86),0.071,,,,,,,,,
FOXJ2 (UniProt Q9P0K8),,0.006,-0.114,0.021,0.053,-0.081,0.022,-0.308,0.057,
FLT4 (UniProt P35916),0.031,-0.086,-0.001,-0.428 (active),-0.081,-0.129,0.053,,,0.004
EWSR1 (UniProt H7BY36),,0.206,0.179,,0.037,0.063,-0.061,,,0.14
FAT1 (UniProt Q14517),0.094,-0.14,0.18,0,,0.029,0.047,,,
FYN (UniProt P06241),0.005,-0.078,0.03,-0.009,-0.069,0.092,-0.121,,,0.038
EIF3I (UniProt Q5TFK1),0.613,0.053,,,,,,0.159,0.233,
DST isoform 3 (UniProt Q03001),,0.386,,-0.061,,0.008,-0.004,,,
GIPC3 (UniProt Q8TF64),0.008,-0.108,-0.071,0.055,-0.157,0.028,0.05,-0.194,0.073,
EPB41 isoform 4 (UniProt P11171),-0.153,-0.014,0.012,-0.089,,,,-0.09,-0.096,
EXO5 (UniProt Q9H790),,,0.018,0.068,,,,,,
DYNC1I2 isoform 2 (UniProt Q13409),0.096,0.065,0.002,-0.02,-0.039,0.011,0.056,,,0.001
FNDC3A (UniProt Q9Y2H6),,-0.017,-0.237,0.014,,,,-0.141,-0.214,
GC isoform 3 (UniProt P02774),,0.105,0.087,,0.244,-0.018,-0.049,,,-0.003
GBA2 (UniProt Q9HCG7),0.013,-0.046,-0.032,0.073,-0.098,-0.052,0.079,-0.004,0.2,
FBXO45 (UniProt P0C2W1),0.02,-0.047,-0.162,-0.035,,-0.062,-0.035,0.003,-0.002,-0.009
GART (UniProt C9JZG2),-0.056,-0.071,0.018,,,0.038,0.088,0.121,0.281,
"EIF2B5, A0A3B3ITK8",-0.03,,,,,,,-0.014,-0.08,
FAM111A (UniProt Q96PZ2),-0.091,,-0.083,0.022,-0.119,-0.074,-0.11,,,0.053
DTL (UniProt Q9NZJ0),,-0.008,-0.072,-0.003,-0.092,,,-0.038,0.043,0.071
EID1 (UniProt Q9Y6B2),,-0.061,-0.004,0.036,0.046,-0.057,0.072,-0.067,0.022,
ETFRF1 (UniProt Q6IPR1),-0.042,0.025,0.032,-0.006,0.021,,,0.003,-0.009,-0.071
EPN2 (UniProt I3L356),-0.02,-0.108,,,,,,-0.253,0.321,
FAT2 (UniProt Q9NYQ8),0.043,-0.214,-0.083,-0.123,,-0.092,0.104,-0.023,0.013,-0.034
DUSP22 isoform 2 (UniProt Q9NRW4),-0.11,0.034,-0.079,-0.066,0.043,,,0.18,-0.101,-0.085
GCA (UniProt P28676),-0.253,-0.016,,-0.035,,,,-0.038,-0.197,
